Source: PubChem BioAssay (NCI)
Compounds without any hit were thinned out: in the full panel of roughly 79,000, 15% have a hit. Values without a mark were called inactive. Active and inactive are the calls of the source. Cut-off read from the data, not from the text of the source: active = growth inhibition above about 70%; inactive = the rest.

Columns and labels:
[1] = NCI Yeast Anticancer Drug Screen. Data for the rad50 strain (AID 155);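 note: 0% = growth of vehicle-only cultures of the same strain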; conditions: S. cerevisiae rad50 strain growth inhibition, active compounds read high
Summary of the method: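 DNA repair mutant yeast, compound exposure, growth read-out; inhibition is taken relative to vehicle.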

[2] = NCI Yeast Anticancer Drug Screen. Data for the mec2-1 strain (AID 157); conditions: S. cerevisiae mec2-1 strain, active compounds read high
Summary of the method: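 Using mec2-1 yeast: add compound, measure growth, express inhibition versus vehicle-treated cultures.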

[3] = NCI Yeast Anticancer Drug Screen. Data for the sgs1 mgt1 strain (AID 161);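 note: 0% = growth of cultures given vehicle only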; conditions: S. cerevisiae sgs1 mgt1 strain, active compounds read high
Summary of the method: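 Percent growth inhibition was derived by comparing compound-exposed mutant yeast with vehicle-exposed cultures. The strain carries alterations in DNA damage repair.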

[4] = NCI Yeast Anticancer Drug Screen. Data for the cln2 rad14 strain (AID 165);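 note: 0% = growth equal to vehicle treated cultures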; conditions: S. cerevisiae cln2 rad14 strain, active compounds read high
Summary of the method: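 Yeast strain cln2 rad14, bearing defects in cell cycle control and DNA repair, serves as the test system; values reflect growth inhibition compared with vehicle.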

[5] = NCI Yeast Anticancer Drug Screen. Data for the bub3 strain (AID 167); conditions: S. cerevisiae bub3 mutant strain, active compounds read high
Summary of the method: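 In this screen, a yeast mutant lacking normal mitotic checkpoint function is challenged with compound. Relative growth versus vehicle gives the inhibition value.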

[6] = NCI Yeast Anticancer Drug Screen. Data for the mlh1 rad18 strain (AID 175); conditions: S. cerevisiae mlh1 rad18 strain growth inhibition, active compounds read high
Summary of the method: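 Steps: expose repair-defective yeast to compound; measure growth; express inhibition against vehicle-treated controls.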

[7] = at 5.0 µM (retest, dose inferred, filed as 0.5)
[8] = at 50.0 µM (retest, dose inferred, filed as 5.0)

**Q.** Which results are given for CC(C)(C)c1ccc(-n2c3nc(=O)n(-c4ccccc4C(F)(F)F)c(=O)c-3cc3ccccc32)cc1?
**A.** growth inhibition [1, 7]: 13%; growth inhibition [1, 8]: 96% (active); growth inhibition ([1]; at 50.0 µM): 59.1%; growth inhibition [2, 7]: 3%; growth inhibition [2, 8]: 99% (active); growth inhibition ([2]; at 50.0 µM): 50%; growth inhibition [3, 7]: 10%; growth inhibition [3, 8]: 98% (active); growth inhibition ([3]; at 50.0 µM): 61.1%; growth inhibition [4, 7]: 13%; growth inhibition [4, 8]: 97% (active); growth inhibition ([4]; at 50.0 µM): 60.5%; growth inhibition [5, 7]: 8%; growth inhibition [5, 8]: 98% (active); growth inhibition ([5]; at 50.0 µM): 47.1%; growth inhibition [6, 7]: 15%; growth inhibition [6, 8]: 98% (active); growth inhibition ([6]; at 50.0 µM): 65.6%

**Q.** With COC(=O)C1=C(CS(=O)c2ccccc2[N+](=O)[O-])ON(C)C1c1ccccc1 (stereo not drawn) as the compound, how does the growth inhibition [1, 7] read?
**A.** 3%

**Q.** And the growth inhibition [1, 8]?
**A.** 49%

**Q.** What about the growth inhibition ([1]; at 50.0 µM) of the same compound?
**A.** 6.55%

**Q.** And the growth inhibition [2, 7]?
**A.** -9%

**Q.** And the growth inhibition [2, 8]?
**A.** 66%

**Q.** And the growth inhibition ([2]; at 50.0 µM)?
**A.** 53.1%

**Q.** What about the growth inhibition [3, 7] of the same compound?
**A.** 13%

**Q.** And the growth inhibition [3, 8]?
**A.** 74% (active)

**Q.** What about the growth inhibition ([3]; at 50.0 µM) of the same compound?
**A.** 56.8%

**Q.** What about the growth inhibition [4, 7] of the same compound?
**A.** -4%

**Q.** And the growth inhibition [4, 8]?
**A.** 11%

**Q.** What about the growth inhibition ([4]; at 50.0 µM) of the same compound?
**A.** 22.2%

**Q.** And the growth inhibition [5, 7]?
**A.** -3%

**Q.** What about the growth inhibition [5, 8] of the same compound?
**A.** 45%

**Q.** And the growth inhibition ([5]; at 50.0 µM)?
**A.** 59.4%

**Q.** And the growth inhibition [6, 7]?
**A.** 5%

**Q.** And the growth inhibition [6, 8]?
**A.** 13%

**Q.** And the growth inhibition ([6]; at 50.0 µM)?
**A.** 68.5%

**Q.** Which growth inhibition [1, 7] does the source give for [N-]=[N+]=NCC(O)c1ccc2c(c1)[nH]c1ccccc12 (stereo not drawn) here?
**A.** -11%

**Q.** What about the growth inhibition [1, 8] of the same compound?
**A.** 30%

**Q.** And the growth inhibition ([1]; at 50.0 µM)?
**A.** 47.9%

**Q.** And the growth inhibition [2, 7]?
**A.** -7%

**Q.** What about the growth inhibition [2, 8] of the same compound?
**A.** 30%

**Q.** And the growth inhibition ([2]; at 50.0 µM)?
**A.** 29.6%

**Q.** What about the growth inhibition [3, 7] of the same compound?
**A.** -5%

**Q.** What about the growth inhibition [3, 8] of the same compound?
**A.** 41%

**Q.** And the growth inhibition ([3]; at 50.0 µM)?
**A.** 27.6%

**Q.** What about the growth inhibition [4, 7] of the same compound?
**A.** -8%

**Q.** And the growth inhibition [4, 8]?
**A.** 23%

**Q.** What about the growth inhibition ([4]; at 50.0 µM) of the same compound?
**A.** 81.8% (active)

**Q.** And the growth inhibition [5, 7]?
**A.** -4%

**Q.** What about the growth inhibition [5, 8] of the same compound?
**A.** 36%

**Q.** And the growth inhibition ([5]; at 50.0 µM)?
**A.** 64%

**Q.** What about the growth inhibition [6, 7] of the same compound?
**A.** 24%

**Q.** And the growth inhibition [6, 8]?
**A.** 68%

**Q.** What about the growth inhibition ([6]; at 50.0 µM) of the same compound?
**A.** 75.4% (active)

**Q.** With NC(=S)NNCCC(=O)Nc1ccccc1C(F)(F)F as the compound, how does the growth inhibition [1, 7] read?
**A.** 2%

**Q.** And the growth inhibition [1, 8]?
**A.** 3%

**Q.** What about the growth inhibition ([1]; at 50.0 µM) of the same compound?
**A.** -9.75%

**Q.** What about the growth inhibition [2, 7] of the same compound?
**A.** -2%

**Q.** And the growth inhibition [2, 8]?
**A.** 2%

**Q.** What about the growth inhibition ([2]; at 50.0 µM) of the same compound?
**A.** 12.2%

**Q.** And the growth inhibition [3, 7]?
**A.** 3%

**Q.** What about the growth inhibition [3, 8] of the same compound?
**A.** 4%

**Q.** And the growth inhibition ([3]; at 50.0 µM)?
**A.** -1.9%

**Q.** What about the growth inhibition [4, 7] of the same compound?
**A.** -3%

**Q.** And the growth inhibition [4, 8]?
**A.** 7%

**Q.** And the growth inhibition ([4]; at 50.0 µM)?
**A.** 6.15%

**Q.** And the growth inhibition [5, 7]?
**A.** 0%

**Q.** What about the growth inhibition [5, 8] of the same compound?
**A.** 1%

**Q.** What about the growth inhibition ([5]; at 50.0 µM) of the same compound?
**A.** 65.8%

**Q.** And the growth inhibition [6, 7]?
**A.** -2%

**Q.** And the growth inhibition [6, 8]?
**A.** 7%

**Q.** What about the growth inhibition ([6]; at 50.0 µM) of the same compound?
**A.** 2.75%

**Q.** What does the source list for O=C(CBr)N1c2ccccc2Sc2ccc3ccccc3c21?
**A.** growth inhibition [1, 7]: 93% (active); growth inhibition [1, 8]: 99% (active); growth inhibition ([1]; at 50.0 µM): 90.5% (active); growth inhibition [2, 7]: 49%; growth inhibition [2, 8]: 99% (active); growth inhibition ([2]; at 50.0 µM): 90.7% (active); growth inhibition [3, 7]: 81% (active); growth inhibition [3, 8]: 99% (active); growth inhibition ([3]; at 50.0 µM): 91.7% (active); growth inhibition [4, 7]: 62%; growth inhibition [4, 8]: 99% (active); growth inhibition ([4]; at 50.0 µM): 90% (active); growth inhibition [5, 7]: 74% (active); growth inhibition [5, 8]: 99% (active); growth inhibition ([5]; at 50.0 µM): 91% (active); growth inhibition [6, 7]: 88% (active); growth inhibition [6, 8]: 98% (active); growth inhibition ([6]; at 50.0 µM): 88.2% (active)

**Q.** With CC(C)(C)Oc1ccc(CC(NC(=O)OCC2c3ccccc3-c3ccccc32)C(=O)O)cc1 (stereo not drawn) as the compound, how does the growth inhibition [1, 7] read?
**A.** 9%

**Q.** And the growth inhibition [1, 8]?
**A.** 95% (active)

**Q.** And the growth inhibition ([1]; at 50.0 µM)?
**A.** 90.6% (active)

**Q.** What about the growth inhibition [2, 7] of the same compound?
**A.** -11%

**Q.** And the growth inhibition [2, 8]?
**A.** 97% (active)

**Q.** And the growth inhibition ([2]; at 50.0 µM)?
**A.** 93.2% (active)

**Q.** And the growth inhibition [3, 7]?
**A.** -9%

**Q.** What about the growth inhibition [3, 8] of the same compound?
**A.** 98% (active)

**Q.** What about the growth inhibition ([3]; at 50.0 µM) of the same compound?
**A.** 90.5% (active)

**Q.** What about the growth inhibition [4, 7] of the same compound?
**A.** 33%

**Q.** And the growth inhibition [4, 8]?
**A.** 96% (active)

**Q.** And the growth inhibition ([4]; at 50.0 µM)?
**A.** 91.7% (active)

**Q.** And the growth inhibition [5, 7]?
**A.** -7%

**Q.** And the growth inhibition [5, 8]?
**A.** 97% (active)

**Q.** What about the growth inhibition ([5]; at 50.0 µM) of the same compound?
**A.** 89.2% (active)

**Q.** And the growth inhibition [6, 7]?
**A.** -3%

**Q.** And the growth inhibition [6, 8]?
**A.** 96% (active)

**Q.** What about the growth inhibition ([6]; at 50.0 µM) of the same compound?
**A.** 90.3% (active)
